Measurements taken from PubChem BioAssay (EPA / NIEHS).
Values joined by “and” are separate entries in the source; they are usually repeats but may differ in a detail not shown here. Equal entries are not always repeated. Results filed as inconclusive are left out. Active and inactive are the calls of the source. How the source made its calls: active means hit-call score of the fitted dose curve at least 0.9, where 1 is the maximum; inconclusive means response in the unintended direction; inactive means score below 0.9.

Legend:
[1] = Tanguay_ZF_120hpf_ActivityScore_legacy: (Legacy) Oregon State University Tanguay Lab 120 Hour Post-fertilization zebrafish Assay Score for Activity (AID 2283742);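 on AC50: dechorionated Tropical 5D wild-type zebrafish embryos held singly per well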
Procedure, shortened: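 Binary scoring of mortality and morphology by brightfield at 24 and 120 hpf, summarised into one activity score from 18 components relative to DMSO. Wild-type Tropical 5D zebrafish, chorion removed at 4 hpf, static exposure 6–120 hpf, 28 °C.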

[2] = ACEA_AR_agonist_AUC_viability: ACEA Biosciences xCELLigence Real-Time Cell Analysis on Androgen Receptor Agonism for Viability (AID 2283775);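 on AC50: viability read 80 hours after compound addition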
Procedure, shortened: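 Viability endpoint from xCELLigence impedance in 22Rv1 prostate cells at 80 h. Eight-point series, 100 uM maximum final.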

[3] = ACEA_AR_antagonist_AUC_viability: ACEA Biosciences xCELLigence Real-Time Cell Analysis on Androgen Receptor Antagonism for Viability (AID 2283776);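 further: 22Rv1 human prostate cancer cells growing on impedance electrode plates; area under impedance growth curve at 80 h after dosing as viability; hits lower the growth signal relative to DMSO meaning cytotoxicity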
Procedure, shortened: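 Viability endpoint from label-free cell-index monitoring: 22Rv1 cultures treated with an eight-point 1:4 dilution series starting at 100 uM final, AUC at 80 h fitted against DMSO.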

[4] = molecular target: Luciferin 4-monooxygenase (Photinus pyralis) (UniProt P08659); assay: CCTE_Simmons_QuantiLum_inhib_2: CCTE's Firefly Luciferase Inhibition Assay, Simmons Lab (AID 2283767)
Procedure, shortened: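 Cell-free QuantiLum luciferase, 5 ng/well; compounds 5 nM–87.5 uM final, 8 conc, 0.5% DMSO; 30 min, 37C, dark. Detection reagent (150 uM D-luciferin, 147 uM dATP, CoA, DTT, pH 7.8 final) injected per well, kinetic luminescence. Triplicate biological replicates.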

Luciferin 4-monooxygenase (Photinus pyralis), sequence (P08659 whole entry, looked up): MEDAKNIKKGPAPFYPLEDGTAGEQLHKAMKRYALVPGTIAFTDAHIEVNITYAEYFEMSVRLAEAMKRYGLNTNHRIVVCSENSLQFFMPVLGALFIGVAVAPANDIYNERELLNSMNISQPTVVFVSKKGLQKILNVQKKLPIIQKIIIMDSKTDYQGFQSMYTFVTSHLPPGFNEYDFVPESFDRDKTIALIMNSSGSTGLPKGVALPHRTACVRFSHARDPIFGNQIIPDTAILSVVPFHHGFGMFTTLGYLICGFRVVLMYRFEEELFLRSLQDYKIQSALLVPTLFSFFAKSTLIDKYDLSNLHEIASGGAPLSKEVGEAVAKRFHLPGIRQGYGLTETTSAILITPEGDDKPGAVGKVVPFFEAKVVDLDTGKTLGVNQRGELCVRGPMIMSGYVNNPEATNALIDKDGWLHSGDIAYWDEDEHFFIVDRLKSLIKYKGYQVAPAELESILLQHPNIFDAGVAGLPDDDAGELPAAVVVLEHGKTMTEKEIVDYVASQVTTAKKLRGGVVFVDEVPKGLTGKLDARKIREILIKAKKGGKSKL

## C1CC2OC2CC1C1CO1 (stereo not given)
[1]
  outcome: inactive
[2]
  outcome: inactive
[3]
  outcome: inactive

## Oc1ccc(Cl)cc1Cl
[1]
  outcome: inactive
[2]
  outcome: inactive
[3]
  outcome: inactive

## CN(C)c1nc(=O)n(C2CCCCC2)c(=O)n1C
[1]
  outcome: inactive
[2]
  outcome: inactive
[3]
  outcome: inactive

## CC1=C2C[C@H]3[C@@H](CC=C4C[C@@H](O)CC[C@@]43C)[C@@H]2CC[C@]12O[C@@H]1C[C@H](C)CN[C@H]1[C@H]2C
[1]
  AC50: 44.8 µM (active)
[2]
  outcome: inactive
[3]
  outcome: inactive

## Cc1cccc([N+](=O)[O-])c1
[1]
  outcome: inactive
[2]
  outcome: inactive
[3]
  outcome: inactive

## C=CC(N)=O
[1]
  outcome: inactive
[2]
  outcome: inactive
[3]
  outcome: inactive

## Nn1cnnc1
[1]
  outcome: inactive
[3]
  outcome: inactive

## Sc1ccccc1
[4]
  outcome: inactive
[2]
  outcome: inactive
[3]
  outcome: inactive

## Cc1ccccc1O
[1]
  outcome: inactive
[2]
  outcome: inactive
[3]
  outcome: inactive

## CCCN(CCC)N=O
[1]
  outcome: inactive
[2]
  outcome: inactive
[3]
  outcome: inactive

## NS(=O)(=O)C(F)(F)C(F)(F)C(F)(F)C(F)(F)C(F)(F)C(F)(F)C(F)(F)C(F)(F)F
[1]
  AC50: 38 µM (active)
[3]
  AC50: 59.4 µM (active)

## CCOCCOC(C)=O
[1]
  outcome: inactive
[2]
  outcome: inactive
[3]
  outcome: inactive

## O=S(=O)(O)C(F)(F)C(F)(F)C(F)(F)C(F)(F)C(F)(F)C(F)(F)F
[1]
  AC50: 36.6 µM (active)
[2]
  outcome: inactive
[3]
  outcome: inactive

## CCC(C)(CC)c1cc(NC(=O)c2c(OC)cccc2OC)on1
[1]
  outcome: inactive
[2]
  outcome: inactive
[3]
  outcome: inactive

## Clc1ccc(Cl)cc1
[1]
  outcome: inactive
[2]
  outcome: inactive
[3]
  outcome: inactive

## CN(C)CCO
[1]
  outcome: inactive
[2]
  outcome: inactive
[3]
  outcome: inactive

## O=C(O)C(F)(F)C(F)(F)C(F)(F)C(F)(F)C(F)(F)F
[1]
  outcome: inactive
[3]
  outcome: inactive

## Cc1cc2c3c(c1)C(c1ccccc1)=N[C@@H](NC(=O)c1ccncc1)C(=O)N3CC2
[1]
  outcome: inactive
[2]
  AC50: 50 µM (active)
[3]
  AC50: 50 µM (active)

## ClC1=C(Cl)[C@]2(Cl)[C@@H]3[C@@H](Cl)[C@H]4O[C@H]4[C@@H]3C1(Cl)C2(Cl)Cl
[1]
  outcome: inactive
[2]
  outcome: inactive
[3]
  AC50: 68.9 µM (active)

## C=CC(=O)NCNC(=O)C=C
[1]
  outcome: inactive
[2]
  outcome: inactive
[3]
  outcome: inactive

## Cc1cc(-c2ccc(N)c(C)c2)ccc1N
[1]
  outcome: inactive
[2]
  outcome: inactive
[3]
  AC50: 7.2 µM (active) and 2.03 µM (active)

## CCSC(=O)N(CC)C1CCCCC1
[1]
  outcome: inactive
[3]
  outcome: inactive

## CCOC(=O)C(O)(c1ccc(Cl)cc1)c1ccc(Cl)cc1
[1]
  outcome: inactive
[2]
  AC50: 79.6 µM (active)
[3]
  AC50: 19.6 µM (active)
